MITF inhib – blocks MITF activity; TRPM1 promoter luciferase, luminescence, 24 h; inhibition, % (concentration not given with the values); actives 0.28% (n = 37,000); AID 2240; in the data active = inhibition above about 85%;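 also: human melanocyte line stably carrying TRPM1 promoter luciferase reporter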
YB-1 expression – YB-1 expression inhibition. actives 0.37% (n = 30,000). U2OS, qRT-PCR YB-1 vs CDIP delta delta Cp, 16 h; hits give high values; zero = DMSO, each unit about twofold. AID 434959. delta delta Cp (YB-1 minus CDIP) (test concentration not listed);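 active = delta delta Cp rounded down to an integer at or above 3, about 3 SD of DMSO wells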;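 also: higher means less YB-1 transcript or more CDIP transcript relative to DMSO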
ROS inducer – raises reactive oxygen species in U2OS cancer cells | ROS induction (% of piperlongumine), % at 10 µM | actives 2% (n = 46,000) | U2OS ROS induction, H2DCF-DA fluorescence | AID 624156; in the data active = ROS induction above about 79%, passing the limit was not always enough;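 also: 0% = DMSO vehicle median and 100% = reference compound median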
BJeLR viab HTS – lowers viability of BJeLR cells | AID 2275 | BJeLR fibroblasts viability, CellTiterGlo ATP luminescence, 48 h; HRASV12, hTERT and SV40 LT/ST transformed | viability loss activity score, % (no concentration beside the values) | actives 0.64% (n = 30,000); in the data active = viability loss activity score above about 50%;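 also: higher score means fewer live cells and less ATP luminescence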
* hit, by the source's call; / = not tested or not shown. A selection: hits, their analogues and other compounds. The true share with any hit is near 2.5%.

SMILES	MITF inhib	YB-1 expression	ROS inducer	BJeLR viab HTS
COCCOC(=O)N1C(=O)[C@@]2(c3cc(C#CC4=CCCCC4)ccc31)[C@H](C(N)=O)[C@H]1C(=O)O[C@H](c3ccccc3)[C@H](c3ccccc3)N1[C@@H]2c1ccccc1OCCO	/	-0.033	138*	/
COc1ccc(NC(=O)Nc2cccc3c2O[C@H](CN(C)S(C)(=O)=O)[C@H](C)CN([C@@H](C)CO)C3=O)cc1	-4	-0.31	-7	/
O=c1c2ccccc2nc(SCc2cccc3nsnc23)n1-c1ccccc1	1	/	5	/
CN=C1S/C(=C\c2cccn2-c2ccc(N(C)C)cc2)C(=O)N1C	/	/	/	-3
COc1ccccc1NC(=O)N1C(C(=O)NCc2ccc(F)cc2)CSC1c1ccccc1C (stereo not given)	/	/	-5	4
C[C@H]1CN([C@@H](C)CO)C(=O)c2cccc(NC(=O)c3nc4ccccc4s3)c2O[C@H]1CN(C)Cc1ccc(Oc2ccccc2)cc1	-15	-0.15	95*	7
C[N+]1(C)C2CC[C@H]1CC(OC(=O)C(O)c1ccccc1)C2 (stereo not given in full)	-14	0.48	-9	3
CC1=C(C(=O)N2CCCCC2)C2(CCCCC2)OC1=O	/	/	/	-2
CC(=O)OC1/C=C(/C(=O)O)CC/C=C(/C)C(=O)/C=C\C1(C)C (stereo not given)	-11	0.044	90*	-6
O=C(COc1ccc(Cl)cc1)NCc1nnc(SCC(=O)Nc2cccc(F)c2)o1	/	/	/	-3
N#CCSc1nc2c(sc3ccccc32)c(=O)n1C1CCCCC1	/	/	157*	-6
O=C(O)CCN1C(=O)c2cc(Cl)c(Cl)cc2C1=O	/	/	-3	2
Cc1c2cnn(-c3ccccc3)c(=O)c2c(C)n1CCCC(=O)N(C)Cc1ccccc1	/	/	40	-4
CC1(C)CC(=O)C(C2C3=C(CC(C)(C)CC3=O)Oc3ccc(Br)cc32)C(=O)C1 (stereo not given)	/	/	-11	-1
Cc1ccc(NC(=O)CSc2nnc(-c3cccnc3)n2-c2ccc(Br)cc2)cc1F	-19	/	77*	/
COc1ccc(-c2oc3cc(OC)c(OC)c(O)c3c(=O)c2OC)cc1OC	-33	-0.31	82*	4
C[C@@H]1CCCCO[C@H](CN(C)CC2CCCCC2)[C@@H](C)CN([C@H](C)CO)C(=O)c2cc(NS(=O)(=O)c3ccc(F)cc3)ccc2O1	-1	0.057	98*	/
NC(=O)c1ccccc1NC(=O)CC(c1ccccc1)c1ccccc1	/	/	-1	7
CC(=O)O[C@H]1C(=O)[C@@]2(C)C([C@H](OC(=O)c3ccccc3)[C@]3(O)C[C@H](OC(=O)[C@H](O)[C@@H](NC(=O)c4ccccc4)c4ccccc4)C(C)=C1C3(C)C)[C@]1(OC(C)=O)CO[C@@H]1C[C@@H]2O (stereo not given in full)	19	-0.017	-4	50*
O=C1c2ccccc2C(=O)N1CN1CCCCC1	/	/	-12	2
C[C@H](CO)N1C[C@H](C)[C@H](CN(C)Cc2cccc(C(F)(F)F)c2)Oc2ncc(-c3cccc(C(F)(F)F)c3)cc2C1=O	/	0.61	160*	/
C[C@H]1CN([C@@H](C)CO)C(=O)c2cc(NC(=O)Cc3cn(C)c4ccccc34)ccc2O[C@@H]1CN(C)Cc1ccc(Oc2ccccc2)cc1	25	-0.14	134*	-5
C[C@H](CO)N1C[C@H](C)[C@@H](CN(C)Cc2ccc(-c3ccccc3)cc2)Oc2c(NC(=O)CCCCCC(=O)Nc3ccccc3N)cccc2C1=O	28	-0.2	117*	/
CCCc1nn(C)c2c(=O)[nH]c(-c3cc(S(=O)(=O)N4CCN(C)CC4)ccc3OCC)nc12	4	-0.043	5	-3
Cc1nn2c3ccccc3n(C)c2c1C(=S)Nc1ccccc1	/	/	31	-3
SMILES	MITF inhib	YB-1 expression	ROS inducer	BJeLR viab HTS
COc1ccc(-n2c(-c3cccc(OC)c3)csc2=NCc2cccnc2)cc1	54	0.34	116*	5
N#CC1=C(N)N(c2sc3c(c2C#N)CCCC3)C2=C(CCC2)C1(C(F)(F)F)C(F)(F)F	/	/	205*	5
COc1ccc(-c2cc(-c3cccs3)nc(SC(C(=O)O)c3ccccc3)c2C#N)cc1 (stereo not given)	30	/	149*	/
C[C@@H]1CN([C@H](C)CO)C(=O)c2cccc(NC(=O)CCCCCC(=O)Nc3ccccc3N)c2O[C@@H]1CN(C)Cc1ccc(Oc2ccccc2)cc1	21	-0.25	9	/
c1ccc(-c2nnc(N3CCc4ccccc43)nc2-c2ccccc2)cc1	5	-0.36	103*	16
CCn1c(=O)cc(OCC(=O)NC2CCCC2)c2ccccc21	/	/	/	3
C[C@H](CO)N1C[C@H](C)[C@@H](CN(C)Cc2ccc(-c3ccccc3)cc2)Oc2ccc(NC(=O)Cc3ccccc3)cc2C1=O	-6	-0.0095	274*	2
C[C@@H]1CN([C@H](C)CO)C(=O)c2cc(NC(=O)C3CCCCC3)ccc2O[C@H]1CN(C)Cc1ccc(Oc2ccccc2)cc1	-10	-0.0038	9	2
C[C@@H]1CCCCO[C@@H](CN(C)S(=O)(=O)c2ccccc2)[C@@H](C)CN([C@H](C)CO)C(=O)c2cc(NS(=O)(=O)c3ccc(F)cc3)ccc2O1	27	-0.26	206*	/
C[C@H](CO)N1C[C@H](C)[C@H](CN(C)C(=O)Nc2cccc3ccccc23)Oc2ncc(-c3cc4ccccc4o3)cc2C1=O	/	0.48	115*	/
CCOC(=O)c1c(SC)n(-c2ccccc2)c(=S)n(-c2ccccc2)c1=O	/	/	21	7
Cc1cc(C)nc(NC(N)=NCc2ccccc2Cl)n1	/	/	19	77*
CC1CCC(NC(=O)Cn2ncc3c4ccccc4n(Cc4ccccc4)c3c2=O)CC1 (stereo not given)	/	/	9	2
O=C(COc1ccccc1)Nc1ccc(C(=O)c2ccccc2)cc1	/	/	8	-5
C=CCOC(=O)[C@H]1[C@@H]2C(=O)O[C@@H](c3ccccc3)[C@@H](c3ccccc3)N2[C@@H](c2ccc(OCCOC(=O)[C@@H]3C[C@@H]4C(=O)NCC(=O)N4[C@@H]3c3ccc(O)cc3)cc2)[C@]12C(=O)Nc1ccccc12	/	0.068	116*	/
N#C/C(=C/c1ccc(O)c(O)c1)C(=O)OC/C=C/c1ccccc1	-10	-0.12	2	-1
Cc1ccc(/C=N/N(C)S(=O)(=O)c2ccc(C)cc2)cc1	67	-0.31	95*	6
C[C@H](CO)N1C[C@H](C)[C@@H](CN(C)Cc2ccc(Oc3ccccc3)cc2)Oc2c(NS(=O)(=O)c3ccc(Cl)cc3)cccc2C1=O	34	-0.22	112*	-5
C[C@@H]1CN([C@@H](C)CO)C(=O)c2cccc(NC(=O)Nc3ccc(F)cc3)c2O[C@@H]1CN(C)S(C)(=O)=O	-7	-0.031	90*	/
C[C@H]1CN([C@@H](C)CO)C(=O)c2cc(NC(=O)Nc3ccc4c(c3)OCO4)ccc2O[C@@H]1CN(C)Cc1ccc(C(F)(F)F)cc1	7	0.061	94*	0

Bioassay records as filed in PubChem BioAssay.
